Measured values: PubChem BioAssay (NCI)
This is part of a sample that, as a whole, favours compounds with a hit. Of some 83,000 tested, about 20% had one in any assay.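 Cell lines were cultured in 96-well plates, exposed to a single compound concentration, and assessed for percent growth 48 hours later.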 Calls of active or inactive are those of the source. Rule for the calls: active = growth percent below 10; inactive = the rest.

Assays:
Assay in all cases: NCI-60 one-dose screen, 48 h (100 = growth as untreated, 0 = no growth, -100 = all killed)
Conditions in all cases: 10 µM unless noted
SR leukemia = test system: SR leukemia
RPMI-8226 leukemia = test system: RPMI-8226 leukemia
OVCAR-8 ovarian = test system: OVCAR-8 ovarian
OVCAR-5 ovarian = test system: OVCAR-5 ovarian
OVCAR-4 ovarian = test system: OVCAR-4 ovarian
SK-OV-3 ovarian = test system: SK-OV-3 ovarian
IGROV1 ovarian = test system: IGROV1 ovarian
OVCAR-3 ovarian = test system: OVCAR-3 ovarian
HS 578T breast = test system: HS 578T breast
NCI/ADR-RES ovarian = test system: NCI/ADR-RES ovarian
T-47D breast = test system: T-47D breast
BT-549 breast = test system: BT-549 breast
MDA-MB-435 melanoma = test system: MDA-MB-435 melanoma
SW-620 colon = test system: SW-620 colon
MCF7 breast = test system: MCF7 breast
HCT-116 colon = test system: HCT-116 colon
HCC-2998 colon = test system: HCC-2998 colon
KM12 colon = test system: KM12 colon

Measured: growth

CSc1nnc(-c2cnn3c2NC(c2ccccc2)C3)n1-c1ccc(C(F)(F)F)cc1 (stereo not given)
inactive: SR leukemia 17.2% | RPMI-8226 leukemia 56.9% | OVCAR-8 ovarian 79.4% | OVCAR-5 ovarian 84.7% | OVCAR-4 ovarian 59.1% | SK-OV-3 ovarian 69.4% | IGROV1 ovarian 69.8% | OVCAR-3 ovarian 37.6% | HS 578T breast 64.7% | NCI/ADR-RES ovarian 56% | T-47D breast 54.2% | BT-549 breast 85.7% | SW-620 colon 50.9% | MCF7 breast 26.9% | HCT-116 colon 46% | HCC-2998 colon 85.9% | KM12 colon 49.3%
active: MDA-MB-435 melanoma -25.7%

COC(=O)c1cc(-c2ccccc2)[nH]c1N/N=C/c1c(Cl)cccc1Cl
inactive: OVCAR-8 ovarian 15.4% | OVCAR-5 ovarian 21.9% | OVCAR-4 ovarian 64.5% | SK-OV-3 ovarian 24.4% | T-47D breast 38.5% | BT-549 breast 24.1% | SW-620 colon 13.3%
active: SR leukemia -9.18% | RPMI-8226 leukemia -12.7% | IGROV1 ovarian -44.5% | OVCAR-3 ovarian -76.7% | HS 578T breast -30.4% | NCI/ADR-RES ovarian -16.2% | MDA-MB-435 melanoma -26.9% | MCF7 breast -38.2% | HCT-116 colon -1.99%

CCOP(=O)(OCC)c1nc(-c2ccccc2)oc1NCc1cccnc1
inactive: SR leukemia 102% | RPMI-8226 leukemia 101% | OVCAR-8 ovarian 106% | OVCAR-5 ovarian 101% | OVCAR-4 ovarian 112% | SK-OV-3 ovarian 106% | IGROV1 ovarian 100% | OVCAR-3 ovarian 110% | HS 578T breast 109% | NCI/ADR-RES ovarian 105% | T-47D breast 85.5% | BT-549 breast 111% | MDA-MB-435 melanoma 104% | SW-620 colon 101% | MCF7 breast 103% | HCT-116 colon 102% | HCC-2998 colon 106%

N#CC1CCc2c(c(-c3cn[nH]c3C(F)(F)F)nc3c(F)cc4[nH]ncc4c23)C1 (stereo not given)
active: SK-OV-3 ovarian -1.91% | IGROV1 ovarian -4.43% | HS 578T breast -8.7% | T-47D breast 1.96% | BT-549 breast -11.6% | MDA-MB-435 melanoma 7.99% | SW-620 colon 8.48% | HCT-116 colon 5.5%
inactive: SR leukemia 14.5% | RPMI-8226 leukemia 34.6% | OVCAR-8 ovarian 43% | OVCAR-5 ovarian 63.2% | OVCAR-4 ovarian 59.7% | OVCAR-3 ovarian 16.6% | NCI/ADR-RES ovarian 92.4% | MCF7 breast 12.9% | HCC-2998 colon 44% | KM12 colon 13.6%

COc1cc(C(=O)n2nc(N3CCN(C)CC3)c3cc(N)ccc32)cc(OC)c1OC
active: OVCAR-3 ovarian 4.26% | MDA-MB-435 melanoma -12% | HCT-116 colon 7.66%
inactive: SR leukemia 13.3% | RPMI-8226 leukemia 33.3% | OVCAR-8 ovarian 30.3% | OVCAR-5 ovarian 50.4% | OVCAR-4 ovarian 49.7% | SK-OV-3 ovarian 28.1% | IGROV1 ovarian 32.5% | HS 578T breast 44.5% | NCI/ADR-RES ovarian 67.9% | T-47D breast 57.7% | BT-549 breast 27.9% | SW-620 colon 30% | MCF7 breast 11.6% | HCC-2998 colon 89.7%

OCCOCCN(Cc1ccccn1)Cc1cc(I)cc(I)c1O
inactive: SR leukemia 87.8% | RPMI-8226 leukemia 96.9% | OVCAR-8 ovarian 85.7% | OVCAR-5 ovarian 92.5% | OVCAR-4 ovarian 93.9% | SK-OV-3 ovarian 107% | IGROV1 ovarian 77.9% | OVCAR-3 ovarian 90.2% | HS 578T breast 109% | T-47D breast 93.9% | BT-549 breast 81.6% | MDA-MB-435 melanoma 102% | SW-620 colon 95.5% | MCF7 breast 76% | HCT-116 colon 73.4% | HCC-2998 colon 111% | KM12 colon 91.3%
active: NCI/ADR-RES ovarian 6.52%

CCc1ccc(C(=O)/C=C/C23c4ccccc4C(c4ccccc42)C2C(=O)NC(=O)C23)cc1 (stereo not given)
active: SR leukemia 0.497% | RPMI-8226 leukemia -35.1% | OVCAR-8 ovarian -20% | IGROV1 ovarian 0.604% | OVCAR-3 ovarian -59.7% | NCI/ADR-RES ovarian 4.03% | BT-549 breast -7.29% | MDA-MB-435 melanoma -46.6% | SW-620 colon 8.84% | HCT-116 colon -40%
inactive: OVCAR-5 ovarian 15.7% | OVCAR-4 ovarian 37.5% | SK-OV-3 ovarian 38.6% | HS 578T breast 41% | T-47D breast 21.9% | MCF7 breast 16.6% | HCC-2998 colon 24.5% | KM12 colon 11.2%

C[C@]12CC[C@@H]3c4ccc(O)c([N+](=O)[O-])c4CC[C@H]3[C@@H]1CCC2=O
inactive: SR leukemia 115% | RPMI-8226 leukemia 90.5% | OVCAR-8 ovarian 112% | OVCAR-5 ovarian 92% | OVCAR-4 ovarian 81.1% | SK-OV-3 ovarian 123% | IGROV1 ovarian 80.6% | OVCAR-3 ovarian 104% | HS 578T breast 78% | NCI/ADR-RES ovarian 94.9% | T-47D breast 115% | BT-549 breast 78.3% | MDA-MB-435 melanoma 95.4% | SW-620 colon 100% | MCF7 breast 112% | HCT-116 colon 105% | HCC-2998 colon 94.1% | KM12 colon 91.1%

C/C(Nc1ccc(Cl)c(Cl)c1)=C1\CCOC1=O
inactive: SR leukemia 83.6% | RPMI-8226 leukemia 61.3% | OVCAR-8 ovarian 102% | OVCAR-5 ovarian 87.5% | OVCAR-4 ovarian 72.4% | SK-OV-3 ovarian 121% | IGROV1 ovarian 83.8% | OVCAR-3 ovarian 100% | HS 578T breast 98% | NCI/ADR-RES ovarian 86.7% | T-47D breast 86.6% | BT-549 breast 87.2% | MDA-MB-435 melanoma 82.5% | SW-620 colon 111% | MCF7 breast 96.1% | HCT-116 colon 80.7% | HCC-2998 colon 90.3%

Cc1ccc(-c2nc(N3CCNCC3)c3oc(-c4ccccc4)nc3n2)cc1
active: SR leukemia -44% | RPMI-8226 leukemia -54.7% | OVCAR-8 ovarian -66.4% | OVCAR-4 ovarian -51.6% | IGROV1 ovarian -68% | OVCAR-3 ovarian -89.5% | HS 578T breast -7.69% | NCI/ADR-RES ovarian -23.1% | T-47D breast -57.8% | MDA-MB-435 melanoma -81% | SW-620 colon -55.1% | MCF7 breast -74.6% | HCT-116 colon -71%
inactive: OVCAR-5 ovarian 14.7% | SK-OV-3 ovarian 87.4% | BT-549 breast 85.1%

O=C(NNC(=O)c1ccc(-n2cc(-c3ccccc3)nn2)cc1)Nc1ccccc1
inactive: SR leukemia 110% | RPMI-8226 leukemia 102% | OVCAR-8 ovarian 95.9% | OVCAR-5 ovarian 120% | OVCAR-4 ovarian 104% | SK-OV-3 ovarian 85.2% | IGROV1 ovarian 103% | OVCAR-3 ovarian 114% | HS 578T breast 92.2% | NCI/ADR-RES ovarian 107% | T-47D breast 102% | BT-549 breast 97.9% | MDA-MB-435 melanoma 105% | SW-620 colon 101% | MCF7 breast 99.4% | HCT-116 colon 94.3% | HCC-2998 colon 116%

O=C1NC(=O)c2c1c1c3ccccc3ccc1c1[nH]c3ccc(Br)cc3c21
inactive: SR leukemia 11.4% | OVCAR-8 ovarian 14.7% | OVCAR-5 ovarian 29.7% | OVCAR-4 ovarian 10.3% | SK-OV-3 ovarian 31% | IGROV1 ovarian 14.4% | HS 578T breast 78.4% | BT-549 breast 39.4% | MDA-MB-435 melanoma 14% | SW-620 colon 18% | HCC-2998 colon 49.3%
active: RPMI-8226 leukemia -19.9% | OVCAR-3 ovarian 8.73% | NCI/ADR-RES ovarian 3.52% | T-47D breast 4.7% | MCF7 breast 9.71% | HCT-116 colon 7.95%

CCN(CC)CCOc1ccc(C(=C(C)c2ccc(Cl)cc2)c2ccc(OCCN(CC)CC)cc2)cc1
active: SR leukemia -54.4% | RPMI-8226 leukemia -49.8% | OVCAR-8 ovarian -47.1% | OVCAR-5 ovarian -84.1% | OVCAR-4 ovarian -62.1% | SK-OV-3 ovarian -79.9% | IGROV1 ovarian -86.9% | OVCAR-3 ovarian -70.5% | HS 578T breast -52.5% | NCI/ADR-RES ovarian -68.2% | T-47D breast -66.4% | BT-549 breast -50.6% | MDA-MB-435 melanoma -95.1% | SW-620 colon -75.6% | MCF7 breast -76.5% | HCT-116 colon -94.1% | HCC-2998 colon -91.2%

N#CC1=C(c2ccc(Cl)cc2)Nc2c(c(-c3ccc(Cl)cc3)nn2-c2ccccc2)C12C(=O)Nc1ccc(Cl)cc12 (stereo not given)
inactive: SR leukemia 14.1% | RPMI-8226 leukemia 27.9% | OVCAR-8 ovarian 49.2% | OVCAR-5 ovarian 71.6% | OVCAR-4 ovarian 41.8% | SK-OV-3 ovarian 86.5% | IGROV1 ovarian 36.7% | OVCAR-3 ovarian 55.3% | HS 578T breast 57.1% | NCI/ADR-RES ovarian 52.8% | T-47D breast 42.3% | BT-549 breast 31.7% | MDA-MB-435 melanoma 55.1% | SW-620 colon 54.8% | MCF7 breast 33.2% | HCT-116 colon 26.1% | HCC-2998 colon 69.1%

CC12CCC3c4ccccc4CCC3(CO1)C2 (stereo not given)
inactive: SR leukemia 99.1% | RPMI-8226 leukemia 97.1% | OVCAR-8 ovarian 103% | OVCAR-5 ovarian 96.3% | OVCAR-4 ovarian 108% | SK-OV-3 ovarian 98.3% | IGROV1 ovarian 121% | OVCAR-3 ovarian 115% | HS 578T breast 93.5% | NCI/ADR-RES ovarian 106% | T-47D breast 101% | BT-549 breast 121% | MDA-MB-435 melanoma 107% | SW-620 colon 106% | MCF7 breast 97.1% | HCT-116 colon 117% | HCC-2998 colon 94.2% | KM12 colon 110%

CCOC(=O)C1=NN(c2ccccc2)C(=O)/C1=C\N1C(=O)CC(=O)NC1=S
inactive: SR leukemia 92.6% | RPMI-8226 leukemia 93.1% | OVCAR-8 ovarian 100% | OVCAR-5 ovarian 104% | OVCAR-4 ovarian 52.7% | SK-OV-3 ovarian 97.5% | IGROV1 ovarian 106% | OVCAR-3 ovarian 101% | HS 578T breast 102% | NCI/ADR-RES ovarian 95.9% | T-47D breast 85.9% | BT-549 breast 101% | SW-620 colon 93.7% | MCF7 breast 102% | HCT-116 colon 101% | HCC-2998 colon 112% | KM12 colon 99.4%
active: MDA-MB-435 melanoma -22.1%

CN(Cc1ccc(C(F)(F)F)cc1)CC(O)C(=O)Nc1ccc(Cl)cc1 (stereo not given)
active: SR leukemia -31.3% | RPMI-8226 leukemia -33.7% | OVCAR-8 ovarian 6.23% | IGROV1 ovarian 0.563% | OVCAR-3 ovarian -40.7% | MDA-MB-435 melanoma -4.56% | SW-620 colon -41.5% | MCF7 breast -23.4% | HCT-116 colon -94.3% | HCC-2998 colon -48.2% | KM12 colon -36.1%
inactive: OVCAR-5 ovarian 27.9% | OVCAR-4 ovarian 15.6% | SK-OV-3 ovarian 70.7% | HS 578T breast 51.7% | NCI/ADR-RES ovarian 39.3% | T-47D breast 18.4% | BT-549 breast 56.1%
